Many of the other results were omitted from the sample, so the strongest signals are more common in it than they were.
Experiments:
Test in all cases: glycan array binding signal (z-score within array); higher = stronger binding
Settings in all cases: glycan notation: IUPAC condensed, linker removed
[1] = molecular target: GalNAc(b1-4)GlcNAc(b1-3)GalNAc(b1-4)GlcNAc
How it was run: (§1)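 Columns mapping to the same glycan were averaged after glycan names were converted to IUPAC-condensed notation. The data come from 3228 arrays in the Consortium for Functional Glycomics database, limited to those with an available protein sequence. Binding is reported as a within-array Z-score averaged across arrays of one protein sequence and across linkers.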

[2] = molecular target: GalNAc3S(b1-4)[Fuc(a1-3)]GlcNAc
How it was run: as §1

[3] = molecular target: Glc(a1-4)Glc
How it was run: as §1

[4] = molecular target: GlcNAc(b1-2)[GlcNAc(b1-6)]Man(a1-6)[GlcNAc(b1-4)][GlcNAc(b1-2)Man(a1-3)]Man(b1-4)GlcNAc(b1-4)GlcNAc
How it was run: as §1

[5] = molecular target: GlcNAc(b1-3)Gal(b1-4)GlcNAc(b1-3)Gal(b1-4)GlcNAc(b1-3)Gal(b1-4)GlcNAc(b1-2)[GlcNAc(b1-3)Gal(b1-4)GlcNAc(b1-3)Gal(b1-4)GlcNAc(b1-3)Gal(b1-4)GlcNAc(b1-6)]Man(a1-6)[GlcNAc(b1-3)Gal(b1-4)GlcNAc(b1-3)Gal(b1-4)GlcNAc(b1-3)Gal(b1-4)GlcNAc(b1-2)Man(a1-3)]Man(b1-4)GlcNAc(b1-4)[Fuc(a1-6)]GlcNAc
How it was run: as §1

[6] = molecular target: GlcNAc(b1-3)Gal(b1-4)GlcNAc(b1-6)[GlcNAc(b1-3)Gal(b1-3)]GalNAc
How it was run: as §1

[7] = molecular target: GlcNAc(b1-3)GalNAc
How it was run: as §1

[8] = molecular target: GlcNAc(b1-3)Man
How it was run: as §1

[9] = molecular target: GlcNAc(b1-3)[GlcNAc(b1-4)][GlcNAc(b1-6)]GlcNAc
How it was run: as §1

[10] = molecular target: GlcNAc(b1-4)GlcNAc(b1-4)GlcNAc
How it was run: as §1

[11] = molecular target: Kdn(a2-3)Gal(b1-3)GlcNAc
How it was run: as §1

[12] = molecular target: Man(a1-2)Man(a1-2)Man(a1-3)Man
How it was run: as §1

[13] = molecular target: Neu5Ac(a2-3)Gal(b1-3)GalNAc
How it was run: as §1

[14] = molecular target: Neu5Ac(a2-3)Gal(b1-3)GlcNAc(b1-6)GalNAc
How it was run: as §1

[15] = molecular target: Neu5Ac(a2-3)Gal(b1-3)[Neu5Ac(a2-6)]GlcNAc(b1-3)[Fuc(a1-3)[Gal(b1-4)]GlcNAc(b1-6)]Gal(b1-4)Glc
How it was run: as §1

[16] = molecular target: Neu5Ac(a2-3)Gal(b1-4)Glc
How it was run: as §1

[17] = molecular target: Neu5Ac(a2-3)Gal(b1-4)[Fuc(a1-3)]GlcNAc(b1-3)Gal(b1-4)GlcNAc
How it was run: as §1

[18] = molecular target: Neu5Ac(a2-6)Gal(b1-4)GlcNAc(b1-2)Man(a1-6)[Gal(b1-4)GlcNAc(b1-2)Man(a1-3)]Man(b1-4)GlcNAc(b1-4)GlcNAc
How it was run: as §1

[19] = molecular target: Neu5Ac(a2-6)Gal(b1-4)GlcNAc(b1-2)[Neu5Ac(a2-6)Gal(b1-4)GlcNAc(b1-6)]Man(a1-6)[Neu5Ac(a2-6)Gal(b1-4)GlcNAc(b1-2)Man(a1-3)][GlcNAc(b1-4)]Man(b1-4)GlcNAc(b1-4)GlcNAc
How it was run: as §1

[20] = molecular target: Neu5Ac(a2-6)Gal(b1-4)GlcNAc(b1-3)Gal(b1-4)GlcNAc(b1-3)Gal(b1-4)GlcNAc
How it was run: as §1

[21] = molecular target: Neu5Ac(a2-6)GalNAc(b1-4)GlcNAc
How it was run: as §1

[22] = molecular target: Neu5Ac(a2-8)Neu5Ac
How it was run: as §1

[23] = molecular target: Neu5Gc(a2-3)Gal(b1-3)GlcNAc
How it was run: as §1

B1: B160 (Bifidobacterium sp) (protein)
chain: MVSHNKRIVAALAAVAAMGIGLAGCGGSDTAGDTKSGSDGGVVNITYMHRLPDSEGMTLVNDIVAKWNKEHPNIQVKATKFDGNAADMIKKLETDVKAGNAPDLAQVGYAEVPEVFTKGLLQDVTDEAAKYKDDFASGPFALMQVDGKTYGLPQDTGPLTYFYNAAEFEKLGITVPKTADELIETAKKTAAQGKYIMTFTPDEAMMMMSGQAGASGPWYKVDGNSWVVNTQTKGSKAVADVYQQLIDNKAALTNPRWDASFDNSIQSGQLIGTVAAAWEAPLFIDSAGGTGAGEWKVTQLGDWFGNGTKTGANGGSGVAVLKGSKHPAEAMEFLDWFNTQVDDLVSQGLVVAATTADAKTPQKWSDYFSGQDVMAEFKTANDNMGDFTYMPGFSAVGAAMKQTAAKAADGSAKVSDVFDTAQKTSVDTLKNLGLSVKE
glycan array binding signal (z-score) [1]: -0.191
glycan array binding signal (z-score) [2]: -0.117
glycan array binding signal (z-score) [3]: -0.177
glycan array binding signal (z-score) [4]: -0.149
glycan array binding signal (z-score) [5]: -0.094
glycan array binding signal (z-score) [6]: -0.164
glycan array binding signal (z-score) [7]: -0.154
glycan array binding signal (z-score) [8]: -0.156
glycan array binding signal (z-score) [9]: -0.174
glycan array binding signal (z-score) [10]: -0.167
glycan array binding signal (z-score) [11]: -0.172
glycan array binding signal (z-score) [12]: -0.159
glycan array binding signal (z-score) [13]: -0.204
glycan array binding signal (z-score) [14]: -0.161
glycan array binding signal (z-score) [15]: -0.173
glycan array binding signal (z-score) [16]: -0.173
glycan array binding signal (z-score) [17]: -0.165
glycan array binding signal (z-score) [18]: -0.136
glycan array binding signal (z-score) [19]: -0.14
glycan array binding signal (z-score) [20]: -0.145
glycan array binding signal (z-score) [21]: -0.167
glycan array binding signal (z-score) [22]: -0.174
glycan array binding signal (z-score) [23]: -0.189
